Measured values from PubChem BioAssay AID686979 (National Center for Advancing Translational Sciences (NCATS), 2013).
Screen size: about 420,000 compounds; about 50,000 (12%) were called active. Inconclusive results (about 26%) are left out. Calls follow the shape of the dose curve; as a rule, active = well fitted inhibition curve with a large enough effect; inconclusive = small, poorly fitted or top-dose-only effect; inactive = flat fitted curve, though single readings scatter. The entries come from a sample that favours actives as a whole. Entries that show only a call come without a potency. Where a SMILES comes first, the peptide text is derived from it. [ ]: non-standard residue; d: D form. ξ: configuration not given here. Ac5c = NC1(C(=O)O)CCCC1; ξS = NC(CO)C(=O)O

Assay: qHTS for Inhibitors of human tyrosyl-DNA phosphodiesterase 1 (TDP1): qHTS in cells in presence of CPT; also: nearly all actives have a fitted effect of over 55% in size
Settings: chicken DT40 Tdp1-/-;hTDP1 cells + 20 nM CPT, ATP luminescence, 48 h; series mostly up to 46.2 µM
Summary of the method: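 Cell growth measured by CellTiter-Glo luminescence after a minimum 48 h, 37 C compound exposure with 20 nM CPT in Tdp1-knockout DT40 cells stably expressing hTDP1, seeded 400/well; qHTS titration format.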
Potency is read from the fitted curve at half-maximal effect.

| Structure (SMILES) | Potency |
| --- | --- |
| O=C(CN1C(=O)c2ccccc2C1=O)NCc1ccc(C(=O)O)cc1 | inactive |
| CC(=O)Nc1cccc(-c2cnc3ccccc3n2)c1 | inactive |
| CCOC(=O)c1c(CN(C)C)n(-c2ccccc2)c2cc(Br)c(O)cc12 | inactive |
| CC(Oc1cccc(Cl)c1)C(=O)Nc1ccc(S(=O)(=O)Nc2ncccn2)cc1 (centres undefined) | inactive |
| CC1CCCN(C(=O)Cn2c(=O)oc3cc(S(=O)(=O)N4CCCCC4C)ccc32)C1 (centres undefined) | inactive |
| CCCC12CN3CC(C)(CN(C1)C3c1ccccc1Cl)C2=O (centres undefined) | inactive |
| O=C1CC2(CCCC2)Oc2ccc(Cl)cc21 | inactive |
| O=C(NCc1ccc2c(c1)CCN2C(=O)c1ccccc1)Nc1cc(F)ccc1F | 16.4 µM (active) |
| CCOC(=O)c1cc(C#N)c(N2CCCCC2)nc1-c1ccccc1 | inactive |
| O=C(O)CN1c2cccc3cccc(c23)S1(=O)=O | inactive |
| O=C(Nc1ccc(C2CC2(Cl)Cl)cc1)c1cccc([N+](=O)[O-])c1 (centres undefined) | 23.1 µM (active) |
| Cc1nc(-c2ccccc2)sc1C(=O)/C=C/c1ccccc1 | 23.1 µM (active) |
| CC(C)c1nc(SCC(=O)Nc2cccc(C(=O)O)c2)c2c3c(sc2n1)CCCC3 | inactive |
| CC(Oc1ccc(Cl)cc1)c1ccnn1S(C)(=O)=O (centres undefined) | inactive |
| Nc1nc(NC(=O)/C=C/c2ccccc2)nn1-c1ccccc1 | inactive |
| O=C(O)CCn1c(SCc2cc(=O)n3ccccc3n2)nc2ccsc2c1=O | inactive |
| CN1CCN(C(CNC(=O)c2ccccc2F)c2ccc3c(c2)OCO3)CC1 (centres undefined) | inactive |
| Cc1ccc(Cn2c(CNC(=O)Cc3cccc(C)c3)nc3cccnc32)cc1 | 13 µM (active) |
| Cc1ccccc1-c1cc(C(=O)NCC2CC2)n(CC2CC(c3cccnc3)=NO2)n1 (centres undefined) | inactive |
| Cn1c(=O)c2c(SCC(=O)N3CCc4ccccc43)nc(-c3ccc(Cl)cc3)nc2n(C)c1=O | inactive |
| O=C1OC(OC(=O)c2ccccc2Br)C(N2CCOCC2)=C1Cl (centres undefined) | inactive |
| COc1ccc2cc(S(=O)(=O)Nc3ccccn3)ccc2c1 | inactive |
| CCOC(=O)c1ccc2c(c1)nc(C)n2CC | inactive |
| COc1ccc(CNS(=O)(=O)c2cc(-c3cc(C)no3)ccc2C(C)C)cc1 | 0.92 µM (active) |
| O=C(Nc1ccccc1N1CCOCC1)c1ccncc1 | inactive |

| Structure (SMILES) | Potency |
| --- | --- |
| CSCCC(NC(=O)c1ccccc1)C(=O)N1CCCCCCC1 (centres undefined) | inactive |
| CCN(CC)CCCNC(=O)Cn1cnc2sc(C)c(S(=O)(=O)N3CCN(c4ncccn4)CC3)c2c1=O | inactive |
| CCN(Cc1ccccc1)C(=O)Cc1ccc(OC)c(S(=O)(=O)N2CCOCC2)c1 | inactive |
| CCOC(=O)C(CO)NC(=O)C1(NC(C)=O)CCCC1 (centres undefined) (Ac-[Ac5c]-[ξS]-OEt) | inactive |
| CCc1ccc(Oc2coc3cc(O)ccc3c2=O)cc1 | inactive |
| CC(=O)c1c(C)[nH]c(C(=O)OCC(=O)NCCC(C)C)c1C | inactive |
| COc1ccccc1C(=O)NCCC(=O)N(C)Cc1cccnc1 | inactive |
| CCOC(=O)c1c(NC(=O)/C(C#N)=C/c2ccccc2)sc2c1CCC2 | inactive |
| CC(=O)[C@@]12O[C@@H]1C[C@H]1[C@@H]3CC[C@H]4C[C@@H](O)CC[C@]4(C)[C@H]3CC[C@@]12C | inactive |
| Cc1cc(C)cc(OCC(=O)Nc2c(C(=O)c3ccccc3)oc3ccccc23)c1 | inactive |
| O=C(O)CC/C(=N\NC(=O)c1ccc(F)cc1)c1ccc(Br)cc1 | inactive |
| Brc1cccc[n+]1Cc1cccc(C[n+]2ccccc2Br)c1 | 12.6 µM (active) |
| COc1ccccc1N1CCN(C(=O)c2cc(=O)c3cc(C)ccc3o2)CC1 | 14.6 µM (active) |
| C/C(=N/N1CCN(Cc2cccc3ccccc23)CC1)c1cccnc1 | inactive |
| COc1ccc(C2NC(=O)C(=O)/C2=C(\O)c2ccc(Cl)cc2)cc1OC (centres undefined) | inactive |
| Cc1cc(C)n(CCNC(=O)CC2C(=O)NCCN2Cc2ccc(C)o2)n1 (centres undefined) | inactive |
| COc1ccc(CNC(=O)c2ccc(NS(=O)(=O)c3ccc4[nH]c(=O)[nH]c4c3)cc2)cc1OC | inactive |
| CC(=O)Nc1ccc(-c2csc(NC(=O)Nc3ccccc3)n2)cc1 | 3.66 µM (active) |
| COc1ccc(S(=O)(=O)N2CCN(c3ncnc4c(-c5ccccc5)nsc34)CC2)cc1 | 16.4 µM (active) |
| Cc1ccc(-c2csc(NC(=O)Cc3cccs3)n2)cc1C | inactive |
| O=C(NCc1ccccc1)C1CCN(C(=O)Cc2ccccc2)CC1 | inactive |
| COc1cccc(OC)c1CN(C)C(=O)c1cnccc1C(F)(F)F | inactive |
| COc1ccccc1N1CCN(CC(=O)NC(=O)NCc2ccco2)CC1 | inactive |
| OC(CBr)CN1CCCCC1 (centres undefined) | inactive |
| COc1ccc(-c2cc(C)nc3nc(N)nn23)cc1 | inactive |

| Structure (SMILES) | Potency |
| --- | --- |
| COC(=O)CNC(=O)c1ccccc1F | inactive |
| O=C(O)CCC(=O)NCc1ccc2[nH]c3c(c2c1)CCCC3 | inactive |
| COc1cc(CNC2CCCC2)c(Br)cc1OCc1ccccc1 | 20.6 µM (active) |
| O=C(Cc1nc2ccccc2[nH]c1=O)c1ccc(Cl)cc1 | inactive |
| Cc1nc(C)c(-c2nnc(-c3cccc(S(=O)(=O)N(C)C)c3)o2)cc1C(=O)NN | inactive |
| Cc1ccc(S(=O)(=O)n2nc(C)c(S(=O)(=O)N3CCCCCC3)c2C)cc1 | inactive |
| CCc1ccc(OCCCn2c(CCCNC(=O)C3CCCCC3)nc3ccccc32)cc1 | 8.91 µM (active) |
| Cn1c(=O)c(Sc2ccc(Cl)cc2)c(O)c2ccccc21 | inactive |
| CC1CCCCN1Cc1c(O)ccc2c(=O)c(-c3cccc(Cl)c3)c(C(F)(F)F)oc12 (centres undefined) | inactive |
| Cn1cc(CCC(=O)NCc2ccc3c(c2)OCO3)c2ccccc21 | inactive |
| C[C@H](CO)N1C[C@H](C)[C@H](CN(C)CC2CC2)Oc2ccc(NC(=O)CCN3CCOCC3)cc2C1=O | inactive |
| O=C(NCc1ccco1)C(c1ccncc1)N(C(=O)Cn1nnc2ccccc21)c1ccccc1 (centres undefined) | inactive |
| COc1ccc(/C=C/C(=O)Nc2cccnc2)cc1OC | inactive |
| CCCCCNC(=O)Cc1ccc(OC)cc1 | inactive |
| CC(=O)Nc1ccc(S(=O)(=O)N(C)c2nc3ccccc3nc2Cl)cc1 | inactive |
| Cc1ccc(NC(=O)CN2CCCCC2)c2c1CC(C)(C)O2 | inactive |
| O=C(COC(=O)c1cc(-c2cccs2)nn1-c1ccccc1)Nc1cc([N+](=O)[O-])ccc1Cl | inactive |
| CCN(C(=O)c1cc([N+](=O)[O-])ccc1NCc1cccnc1)c1ccccc1 | inactive |
| Cc1cc2c(cc1S(=O)(=O)NCc1ccc(Cl)cc1)OCC(=O)N2 | inactive |
| COc1ccc(-n2nc(C(=O)NCCc3ccc(Cl)cc3)c3c4ccccc4n(C)c3c2=O)cc1Cl | 3.66 µM (active) |
| CC1(C(=O)Nc2ccc3c(c2)OCCO3)CN(S(C)(=O)=O)CC(=O)N1Cc1cccc(F)c1 (centres undefined) | inactive |
| Cn1c(=O)c2c(nc(SCCNS(=O)(=O)c3ccccc3)n2C)n(C)c1=O | inactive |
| CNC(=O)CN1C(=O)NC(c2ccccc2)(c2ccccc2)C1=O | inactive |
| CCOc1ccc(NC(=O)CCC(=O)N2CC(C)Oc3ccc(C)cc32)cc1 (centres undefined) | 25.9 µM (active) |
| CC(C)C[C@H](NC(=O)N1CCn2c1nc1ccccc12)C(=O)NC1CC1 | inactive |

| Structure (SMILES) | Potency |
| --- | --- |
| COc1ccc(C(C#N)Nc2ccc(C)cc2)cc1 (centres undefined) | inactive |
| Cc1cnc(-n2ncc(C(=O)N3CCN(C(C)C)CC3)c2-c2ccco2)nc1-c1ccc(F)cc1 | inactive |
| c1ccc2c(CCN3CCNC[C@H]3Cc3cccc4ccccc34)cccc2c1 | 20.6 µM (active) |
| CCCc1nnc(SCC(=O)Nc2ccc(C(=O)OCC)cc2)o1 | 23.1 µM (active) |
| CN(c1ccccc1)S(=O)(=O)c1cccc(C(=O)NNC(=O)c2ccncc2)c1 | inactive |
| O=C1CN(C(=O)COC(=O)/C=C/c2ccc(F)cc2)c2ccccc2N1 | inactive |
| COc1ccc(C(CNC(=O)c2cc3c(s2)CCCC3)N2CCOCC2)cc1 (centres undefined) | inactive |
| Cc1c(C(=O)N2CCCC2)c(S(=O)(=O)NCC(C)c2ccccc2)c(C)n1C (centres undefined) | inactive |
| Cc1cccc(C(=O)NC(=S)N(C)C2CCCCC2)c1 | 29.1 µM (active) |
| CN(C(=O)COC(=O)c1nc(Cl)ccc1Cl)C1CCS(=O)(=O)C1 (centres undefined) | inactive |
| CCOCCc1nn2c(=O)cc(COC(=O)CNC(=O)c3ccc(C(C)(C)C)cc3)nc2s1 | 16.4 µM (active) |
| COC(=O)C1C(=O)NCC1c1ccc(OC)cc1 (centres undefined) | inactive |
| CCN(CCO)C(=S)Nc1cc(C(=O)OC)ccc1C(=O)OC | inactive |
| Nc1ncnc2nnsc12 | inactive |
| COC(=O)c1scc(C)c1NC(=O)CSc1ccc(Cl)cc1 | inactive |
| O=C(O)C(c1ccccc1)N1C(=O)/C(=C\c2ccc(-c3cccc(Cl)c3)o2)SC1=S (centres undefined) | inactive |
| C/C(=N\NC(=O)c1ccccc1C)c1ccc(N2CCOCC2)cc1 | inactive |
| CN1C=CC=C/C1=C1\SC(=S)N(Cc2ccccc2)C1=O | inactive |
| CCOC(=O)Cn1c(-c2cccnc2Cl)nc2ccccc21 | inactive |
| COc1ccc(CCNC(=O)C(=O)NCC2OCCN2S(=O)(=O)c2ccc(OC)c(C)c2)cc1 (centres undefined) | 18.4 µM (active) |
| CCOC(=O)Cc1csc(NC(=O)COc2ccc3c(C)cc(=O)oc3c2)n1 | inactive |
| COc1ccc(Cn2c(=O)[nH]c3cc(C(=O)N4CCN(C(=O)c5ccco5)CC4)ccc3c2=O)cc1 | 11.2 µM (active) |
| CCOC(=O)c1ccc(S(=O)(=O)N(CCO)Cc2cc3cc(OC)c(OC)cc3[nH]c2=O)cc1 | inactive |
| CCOc1ccc(C(=O)N2CCN(CCc3ccccn3)CC2)cc1 | inactive |
